In the antibiotic and cytotoxicity screens of Wong et al. (2023):
Screen size: about 39,000 compounds; about 1,500 (3.8%) were called active. What follows is part of a selection rich in actives, with near analogues and random picks from the rest.

System: HSkMC (human skeletal muscle cells)
Test: cytotoxicity call (relative viability < 0.9)
Conditions: 10 µM

SMILES	cytotoxicity call
C[C@@H]1CN([C@@H](C)CO)C(=O)Cc2cc(NC(=O)CCCCCC(=O)Nc3ccccc3N)ccc2O[C@@H]1CN(C)Cc1ccc(-c2ccccc2)cc1	inactive
C[C@H](CO)N1C[C@H](C)[C@@H](CN(C)S(=O)(=O)c2cn(C)cn2)Oc2c(NC(=O)c3ccc(-c4nccs4)cc3)cccc2C1=O	inactive
COc1ccccc1S(=O)(=O)N(C)C[C@H]1OCc2cn(nn2)CCCC(=O)N([C@H](C)CO)C[C@H]1C	inactive
COc1ccc2c3c(n(c2c1)C)[C@@H](CO)N(Cc1cc(cc(c1)OC)OC)C[C@]13CCN(CC1)C(=O)CN1CCOCC1	inactive
C[C@@H]1CCCCO[C@@H](CN(C)Cc2ccc(C(F)(F)F)cc2)[C@@H](C)CN([C@@H](C)CO)C(=O)c2cc(NC(=O)Nc3ccccc3)ccc2O1	inactive
C[C@@H]1CN([C@@H](C)CO)C(=O)c2cc(NC(=O)Nc3ccc(C(F)(F)F)cc3)ccc2O[C@H]1CN(C)Cc1ccc(C(F)(F)F)cc1	active
Cc1ccc(S(=O)(=O)Nc2ccc3c(c2)CC(=O)N([C@H](C)CO)C[C@@H](C)[C@@H](CN(C)Cc2ccc(Cl)c(Cl)c2)O3)cc1	active
COc1ccccc1S(=O)(=O)N[C@H]1CC[C@H](CCNC(=O)C2CCOCC2)O[C@H]1CO	inactive
C[C@H](CO)N1C[C@H](C)[C@@H](CN(C)Cc2ccc(Oc3ccccc3)cc2)Oc2c(NC(=O)Nc3cccc4ccccc34)cccc2C1=O	active
Cc1ccc(S(=O)(=O)Nc2ccc3c(c2)C(=O)N([C@@H](C)CO)C[C@H](C)[C@@H](CN(C)Cc2ccc(-c4ccccc4)cc2)O3)cc1	inactive
COCC#Cc1ccc([C@@H]2[C@H]3CN(C(=O)CN4CCOCC4)CC(=O)N3[C@H]2CO)cc1	inactive
O=C(C[C@H]1C[C@@H]2c3cc(NS(=O)(=O)c4ccc(F)cc4)ccc3O[C@@H]2[C@H](CO)O1)NC1CCCCC1	inactive
COc1ccc(C#Cc2ccc([C@H]3[C@@H](CO)N4CCCCN(S(=O)(=O)c5cn(C)cn5)C[C@H]34)cc2)cc1	active
C[C@@H]1CN([C@H](C)CO)C(=O)c2cc(C#CCN(C)C)cnc2O[C@@H]1CN(C)C(=O)c1ccc2c(c1)OCO2	inactive
C[C@@H]1CN([C@@H](C)CO)C(=O)c2cc(NC(=O)Nc3ccc(C(F)(F)F)cc3)ccc2O[C@@H]1CN(C)C(=O)Nc1ccc(C(F)(F)F)cc1	inactive
COc1ccc(S(=O)(=O)N(C)C[C@@H]2Oc3c(NC(=O)NC(C)C)cccc3C(=O)N([C@H](C)CO)C[C@@H]2C)cc1	inactive
Cc1ccc(S(=O)(=O)N(C)C[C@@H]2Oc3ccc(NC(=O)Nc4ccc(C(F)(F)F)cc4)cc3CC(=O)N([C@H](C)CO)C[C@@H]2C)cc1	active
COc1ccc(S(=O)(=O)N(C)C[C@H]2OCc3cnnn3CCCC(=O)N([C@@H](C)CO)C[C@@H]2C)cc1	inactive
CN1C(=O)c2cc(NC(=O)C3CCOCC3)ccc2OC[C@@H]2O[C@H](CC(=O)NCc3ccccc3F)CC[C@H]21	inactive

SMILES	cytotoxicity call
O=C(CCCCCCC(=O)Nc1ccc([C@H]2C[C@H](c3ccccc3)O[C@H](c3ccncc3)O2)cc1)NO	inactive
C[C@@H]1CN([C@H](C)CO)C(=O)c2cc(C#Cc3ccccc3F)cnc2O[C@H]1CN(C)S(=O)(=O)c1ccccc1F	inactive
Oc1cc(O)c2c(c1)OC(c1cc(O)c(O)c(O)c1)C(O)C2c1c(O)cc(O)c2c1OC(c1cc(O)c(O)c(O)c1)C(O)C2c1c(O)cc(O)c2c1OC(c1cc(O)c(O)c(O)c1)C(O)C2 (stereo not drawn)	inactive
C[C@@H]1CN([C@H](C)CO)C(=O)c2cc(NC(=O)Nc3ccc(F)cc3)ccc2O[C@@H](C)CCCCO[C@H]1CN(C)Cc1ccc(C(F)(F)F)cc1	active
C[C@H]1CN([C@@H](C)CO)C(=O)c2cc(NC(=O)Nc3cccc4ccccc34)ccc2O[C@@H]1CN(C)C(=O)NC1CCCCC1	inactive
CO[C@@H]1CN(C)C(=O)c2cc(NC(=O)C3CC3)ccc2OC[C@H](C)N(C(=O)C2CCOCC2)C[C@H]1C	inactive
COc1ccc(S(=O)(=O)N(C)C[C@@H]2Oc3c(NS(=O)(=O)c4ccc(C)cc4)cccc3C(=O)N([C@@H](C)CO)C[C@@H]2C)cc1	inactive
C[C@H](CO)N1C[C@H](C)[C@@H](CN(C)Cc2ccc(C(=O)O)cc2)OCCCC[C@H](C)Oc2ccc(NC(=O)Nc3ccccc3)cc2C1=O	inactive
COc1ccc(NC(=O)Nc2ccc3c(c2)C(=O)N([C@@H](C)CO)C[C@@H](C)[C@@H](CN(C)Cc2ccc(-c4ccccc4)cc2)O3)cc1	inactive
C[C@@H]1CCCCO[C@@H](CN(C)S(C)(=O)=O)[C@@H](C)CN([C@@H](C)CO)C(=O)c2cc(NS(=O)(=O)c3ccccc3)ccc2O1	inactive
C[C@H]1CN([C@@H](C)CO)C(=O)Cc2cc(NS(=O)(=O)c3cccs3)ccc2O[C@H]1CN(C)S(=O)(=O)c1cccs1	inactive
CCCNC(=O)C[C@H]1CC[C@H]2[C@@H](COc3ccc(NC(=O)Nc4ccc(C#N)cc4)cc3C(=O)N2C)O1	inactive
C[C@@H]1CN([C@H](C)CO)C(=O)c2cc(NS(=O)(=O)c3ccc(Cl)cc3)ccc2O[C@@H](C)CCCCO[C@@H]1CN(C)C(=O)Cc1ccccc1	inactive
C[C@@H]1CN([C@@H](C)CO)C(=O)Cc2cc(NC(=O)Nc3ccc(F)cc3)ccc2O[C@H]1CN(C)CC1CCCCC1	inactive
C[C@@H]1CN([C@H](C)CO)C(=O)Cc2cc(NS(=O)(=O)c3ccccc3)ccc2O[C@H]1CN(C)Cc1ccc(Cl)c(Cl)c1	active
CCSc1nnc2c(=O)[nH]c(=O)[nH]c2n1	inactive
COc1ccc(S(=O)(=O)Nc2ccc3c(c2)C(=O)N([C@@H](C)CO)C[C@H](C)[C@H](CN(C)C(=O)c2ccccc2)OCCCC[C@@H](C)O3)cc1	inactive
C[C@@H]1CN([C@@H](C)CO)C(=O)c2c(c3ccccc3n2C)-c2ccccc2CO[C@H]1CN(C)C(=O)c1cc(Cl)cc(Cl)c1	inactive
CO[C@H](CN(C)S(=O)(=O)c1cccc(Cl)c1)[C@@H](C)CN([C@@H](C)CO)S(=O)(=O)c1cccc(Cl)c1	inactive
